M18AAP inhibitor = blocks P. falciparum M18 aspartyl aminopeptidase; recombinant PfM18AAP, H-Glu-NHMec fluorogenic cleavage; inhibition, % at 7.35 µM; actives 1.2% (n = 290,000); AID 1822;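 active = inhibition above the campaign mean inhibition over all tested compounds plus 3 SD, cut at about 28% in these data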;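 note: 0% = plate median of test compound wells and 100% = 2 mM ZnCl2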
Pemphigus Ab inh = human desmoglein-3 autoantibody binding inhibition; P32926; DSG3-coupled beads, scFv-anti-DSG3-GFP binding, flow cytometry; active compounds read low; binding (percent of control), % at 10 µM; actives 0.48% (n = 310,000); AID 588358;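 active = binding more than 3 SD below its plate's average and above zero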;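 note: hits lower antibody fragment binding to DSG3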
pPAFAH FP inh = inhibitors of human plasma PAF acetylhydrolase (pPAFAH). Q13093. recombinant pPAFAH, FP-rhodamine probe fluorescence polarization. inhibition, % at 3.39 µM. actives 1.5% (n = 330,000). AID 463082;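 active = inhibition above the mean inhibition across the screen plus 3 SD, cut at about 25% in these data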;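 note: inhibitors block binding of the rhodamine activity-based probe so polarization drops; 0% = enzyme with DMSO and 100% = wells lacking pPAFAH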
PAFAH1B2 inh = PAFAH1B2 (human) inhibition; recombinant PAFAH1B2, FP-rhodamine activity probe, fluorescence polarization; inhibition, % at 3.39 µM; actives 1.2% (n = 340,000);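 active = inhibition above the mean of all tested compounds plus 3 SD, cut at about 24% in these data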;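 note: 0% = enzyme with DMSO and 100% = wells lacking PAFAH1B2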
Target sequence (P68402 whole entry, looked up): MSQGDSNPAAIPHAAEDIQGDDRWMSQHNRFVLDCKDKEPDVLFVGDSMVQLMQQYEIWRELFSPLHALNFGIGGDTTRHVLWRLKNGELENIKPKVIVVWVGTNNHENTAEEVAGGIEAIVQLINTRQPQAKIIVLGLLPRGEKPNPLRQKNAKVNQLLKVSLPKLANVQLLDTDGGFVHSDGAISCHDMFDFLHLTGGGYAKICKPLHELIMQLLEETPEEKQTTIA
PAFAH1B3 FP inh = PAFAH1B3 (human) inhibition | AID 492972 | actives 0.28% (n = 340,000) | Q15102 | inhibition, % at 3.39 µM | recombinant PAFAH1B3, FP-rhodamine probe, fluorescence polarization;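 active = inhibition above the screen-wide average of all tested compounds plus 3 SD, cut at about 25% in these data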;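 note: 0% = enzyme with DMSO only and 100% = wells lacking PAFAH1B3 protein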
Target sequence (Q15102 whole entry, looked up): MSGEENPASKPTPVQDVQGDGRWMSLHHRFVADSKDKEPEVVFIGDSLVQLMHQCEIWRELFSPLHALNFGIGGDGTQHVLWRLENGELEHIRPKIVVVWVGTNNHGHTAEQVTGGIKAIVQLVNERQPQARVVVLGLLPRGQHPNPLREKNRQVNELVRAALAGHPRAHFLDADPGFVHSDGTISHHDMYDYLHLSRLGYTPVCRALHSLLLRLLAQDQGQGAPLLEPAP
PAFAH2 FP inh = inhibitors of human PAFAH2. Q99487. recombinant PAFAH2, FP-rhodamine activity probe, fluorescence polarization. inhibition, % at 3.39 µM. actives 0.99% (n = 340,000). AID 492956;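 active = inhibition above the mean over all tested compounds plus 3 SD, cut at about 30% in these data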;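 note: inhibitors block probe labeling of enzyme so polarization drops; 0% = enzyme with DMSO and 100% = wells lacking PAFAH2 protein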
PAFAH2 FP conf = PAFAH2 (human) inhibition, confirmed; inhibition, % at 3.39 µM; AID 493030; recombinant PAFAH2, FP-rhodamine activity probe, fluorescence polarization; actives 65% (n = 2,300); shares compounds with PAFAH2 FP inh;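 active = mean inhibition over three repeats above a set limit taken from the earlier primary screen, cut at about 30% in these data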;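 note: inhibitor blocks binding of rhodamine activity probe so polarization falls; 0% = enzyme with DMSO and 100% = wells lacking PAFAH2 protein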
An asterisk follows results filed as active; x = no result given. Most compounds without a hit are left out; they make up all but 3.8% or so of the library.

SMILES	M18AAP inhibitor	Pemphigus Ab inh	pPAFAH FP inh	PAFAH1B2 inh	PAFAH1B3 FP inh	PAFAH2 FP inh	PAFAH2 FP conf
CN(C)S(=O)(=O)n1cnc([C@@H]2[C@H]3C(=O)OC[C@@H]3C[C@@]23N=CN(Cc2ccccc2)C3=O)c1	x	97.7	2.3	7.3	7.7	40.1*	34.2*
Cc1nn(-c2ccc(C(=O)N3CCN(S(=O)(=O)c4ccccc4C(F)(F)F)CC3)cc2)c(C)c1Cl	x	x	0.2	-1.3	3.3	7.7	x
Cc1cc(C(=O)OCC(=O)Nc2ccc(F)cc2)c(C)o1	1.6	x	7.4	1.2	6.2	78.8*	78.3*
Cc1ccc2nc(-c3ccc(NC(=O)COC(=O)c4ccco4)cc3)sc2c1	-4.3	98.4	-2.2	-5.5	-12.0	15.9	x
CC1CCC2C(=O)N(c3cccc(C(=O)Nc4ccccc4Cl)c3)C(=O)C2C1 (configuration not stated)	-1.5	100.7	5.2	11.2	5.6	0.2	x
COC(=O)c1ccc(CNC(=O)COC(=O)c2ccc(N(C)C)cc2)cc1	1.1	96.2	5.8	7.8	8.7	44.0*	39.9*
COc1ccc(NC2CC(=O)N(c3cccc(C)c3)C2=O)cc1 (configuration not stated)	0.5	99.1	4.1	1.3	5.4	47.2*	-2.0
CCOc1ccccc1OCCCC(=O)Nc1cc(S(=O)(=O)N2CCCCC2)ccc1C	x	103.3	x	x	x	x	x
COc1ccc(NC(=O)/C(Cl)=C(/Cl)S(=O)(=O)Cc2ccccc2)cn1	-17.2	114.0	x	8.2	-0.3	41.0*	19.2
Cc1csc(C(=O)NN)c1N(C)C	-6.9	114.2	6.3	5.2	-0.7	-1.5	x
COc1ccc(S(=O)(=O)Nc2ccc3c(c2)C(=O)N([C@H](C)CO)C[C@H](C)[C@@H](CN(C)Cc2ccncc2)OCCCC[C@@H](C)O3)cc1	x	116.5	x	x	x	x	x
O=C(COC(=O)c1c(Cl)cccc1Cl)Nc1ccccc1Br	2.3	83.5	4.0	4.2	-6.6	3.5	x
CCOC(=O)C1=C(N)n2c(s/c(=C/c3ccco3)c2=O)=C(C(=O)OC)C1c1ccco1 (configuration not stated)	21.8	87.9	20.8	3.1	1.3	6.5	x
O=C(COC(=O)C1C2CC3OC(=O)C1C3C2)Nc1ccc(Br)cc1 (configuration not stated)	0.4	x	2.5	-3.4	0.4	78.7*	70.8*
CN(C)S(=O)(=O)c1cccc(C(=O)Nc2cc(S(=O)(=O)N3CCOCC3)ccc2O)c1	x	104.5	x	-3.0	6.0	49.6*	49.5*
CN(C)S(=O)(=O)c1cccc(NC(=O)c2ccccc2SCC(=O)N2CCCC2)c1	x	98.5	x	x	x	x	x
C=C(C)COc1ccc2c(C)c(C)c(=O)oc2c1OCC(=C)C	1.8	104.3	8.9	3.1	3.9	37.9*	40.1*
CCOC(=O)C1C(C(=O)OCC)C(C)(C)C1N(C)C (configuration not stated)	x	106.5	x	x	x	x	x
COc1cc(CC(NC(C)=O)C(=O)NC2CCN(S(=O)(=O)c3ccc(NC(C)=O)cc3)CC2)cc(OC)c1 (configuration not stated)	-11.4	126.2	-1.0	-1.2	3.0	1.7	x
CC(C)N1CCN(Cc2cccc(-n3cccn3)c2)CC1CCO (configuration not stated)	1.4	92.2	-3.4	5.0	8.6	1.0	x
CCN(CC)S(=O)(=O)c1ccc(O)c(C(=O)OCC(=O)NC23CC4CC(CC(C4)C2)C3)c1	x	95.1	5.0	14.1	1.6	77.4*	68.1*
O=C(OCc1nnc(-c2ccccc2)o1)c1cccc(-n2cnnn2)c1	x	118.3	-6.4	3.5	5.6	46.8*	39.7*
COc1ccccc1NC(=O)COc1ccc(C(=O)OCC(=O)NC(C)(C)C)cc1OC	-9.8	96.9	7.1	0.5	5.3	81.0*	82.6*
O=C(Cc1ccc(Cl)cc1)OCc1nnc(-c2ccccc2)o1	2.2	87.7	12.2	6.1	-4.4	-0.6	x
COC(=O)CCC(C)N1CCC(Oc2ccc(C(=O)N3CCCC3)cc2)CC1 (configuration not stated)	-14.2	x	5.9	-1.0	-5.7	-1.2	x
CCc1ccc(/C=C2\Oc3c(ccc(O)c3CN3CCN(CCO)CC3)C2=O)cc1	5.0	101.3	2.3	-0.6	-0.4	58.2*	39.0*
NS(=O)(=O)c1ccc(O)c(NC(=O)c2ccc([N+](=O)[O-])cc2)c1	-2.6	90.8	5.8	-3.3	4.1	31.5*	28.8
COc1ccc(C2=CC3=C(Br)C(=O)C(C)(O)C(=O)C3=CO2)cc1 (configuration not stated)	x	90.9	14.6	8.5	12.6	8.5	x
CC(=O)Nc1ccc(NC(=O)c2cc([N+](=O)[O-])cc([N+](=O)[O-])c2)cc1	-0.2	107.8	5.7	-1.7	5.3	1.3	x
C[C@]12CCC(O)CC1CCC1C2CC[C@]2(C)C(c3cc(C(F)(F)F)n[nH]3)CCC12 (some centres not stated)	1.6	91.8	-4.3	-1.8	-1.5	1.1	x
